Laboratory results as given in PubChem BioAssay AID1159580 (chemical genetic matrix, 2015).
Screen size: about 5,500 compounds; about 2,000 (36%) were called active. Another 18% or so got no clear call; they are omitted. Cut-off read from the data, not from the text of the source: active = normalized growth mostly below about 0.91 (no sharp cut-off); inconclusive = no clear call, values can overlap the other calls; inactive = mostly above about 0.92. Some of the results follow.

Test: chemical genetic growth profiling, strain panel (AID 1159580);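 note: tested at 20 µM; growth read once vehicle control cultures reached saturation at 30 °C; 1 = growth at the plate median or of vehicle wells; lower values mean less growth of the strain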
Details: S. cerevisiae deletion strains, growth OD

Measured: normalized growth

COC(=O)c1c(-c2cc(OC)c(OC)c(OC)c2)c2ccc(OCc3ccccn3)cc2c(=O)n1-c1ccc(N)cc1
inactive: locus YAL013W, strain DEP1, active compounds read low 1.02 | locus YAL040C, strain CLN3, active compounds read low 1.01 | locus YCL061C, strain MRC1 (second series), active compounds read low 0.999 | locus YDR150W, strain NUM1, active compounds read low 1.01 | locus YDR363W, strain ESC2, active compounds read low 1.01 | locus YER002W, strain NOP16, active compounds read low 1.03 | locus YMR307W, strain GAS1, active compounds read low 1.01 | locus YNL128W, strain TEP1, active compounds read low 1.02 | locus YNL175C, strain NOP13, active compounds read low 1.03 | locus YNL197C, strain WHI3, active compounds read low 1.04 | locus YNL224C, strain SQS1, active compounds read low 1.04 | locus YOR083W, strain WHI5 (second series), active compounds read low 1.01 | locus YPL055C, strain LGE1, active compounds read low 1.02
